TRPV1 potentiator: HTS Assay for Compounds that Act as Potentiators of the Vanilloid Receptor 1; Transient receptor potential cation channel subfamily V member 1 (Homo sapiens), Q8NER1; TRPV1-expressing cells, Fluo-8 calcium influx, capsaicin EC20 potentiation; potentiation, % at 8.33 µM; hit rate 0.02% among 320,000; in the data active = potentiation above about 80%; inconclusive = between about 30% and that limit; note: 0% is about no effect
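TRPV1-expressing cells were cultured overnight at 35.5C and loaded with Fluo-8 calcium dye for 40 to 90 min at room temperature. After a 10 s baseline, compound was added and calcium influx was read kinetically for 3 min (ex 480/em 520 nm).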
TRPML1 ag: qHTS for Agonists of the Human Mucolipin Transient Receptor Potential 1 (TRPML1); hit rate 0.12% among 410,000; AID 624414, 2012; TRPML1-expressing cells, Ca2+ dye fluorescence, FDSS; Mucolipin-1 (Homo sapiens), Q9GZU1; activation, % (concentration not given with the values); in the data active = activation above about 50%; inconclusive = mostly about 30% to 49%; note: 0% is about no effect
Target sequence (Q9GZU1 whole entry, looked up): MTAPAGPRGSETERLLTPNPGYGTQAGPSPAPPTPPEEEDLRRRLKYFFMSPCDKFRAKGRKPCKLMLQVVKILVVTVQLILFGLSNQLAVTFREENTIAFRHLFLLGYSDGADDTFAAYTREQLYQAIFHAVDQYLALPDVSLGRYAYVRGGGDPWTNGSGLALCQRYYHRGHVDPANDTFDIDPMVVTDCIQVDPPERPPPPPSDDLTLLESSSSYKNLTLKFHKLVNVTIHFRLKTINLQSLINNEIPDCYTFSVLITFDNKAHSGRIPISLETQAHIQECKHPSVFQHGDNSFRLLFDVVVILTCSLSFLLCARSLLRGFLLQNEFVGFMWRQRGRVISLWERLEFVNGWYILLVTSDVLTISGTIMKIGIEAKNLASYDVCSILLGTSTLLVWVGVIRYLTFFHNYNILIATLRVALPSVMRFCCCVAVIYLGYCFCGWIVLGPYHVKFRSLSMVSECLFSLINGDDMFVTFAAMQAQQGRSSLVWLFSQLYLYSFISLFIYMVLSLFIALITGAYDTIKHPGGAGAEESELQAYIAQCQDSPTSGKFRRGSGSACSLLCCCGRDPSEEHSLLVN
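Kinetic FDSS Ca2+ read in Tet-induced TRPML1-DL cells (ABD Ca8 dye plus quencher, 45-90 min RT loading): baseline, then compound, then 110 s agonist window; EC80 agonist 54-4 at 4uM final added afterwards for a 110 s antagonist window.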
TRPV1 agonist: HTS Assay for Compounds that Act as Agonists of the Vanilloid Receptor 1; Transient receptor potential cation channel subfamily V member 1 (Homo sapiens), Q8NER1; TRPV1-expressing cells, Fluo-8 calcium influx, agonist mode; activation, % at 8.33 µM; hit rate 0.19% among 320,000; AID 540275, 2011; in the data active = activation above about 80%; inconclusive = between about 30% and that limit; note: 0% is about no effect
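TRPV1-expressing cells were cultured overnight at 35.5C and loaded with Fluo-8 calcium dye for 40 to 90 min at room temperature. After a 10 s baseline, compound was added and calcium influx was read kinetically for 3 min (ex 480/em 520 nm).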
TRPML1 blocker: qHTS for Inhibitors of the Human Mucolipin Transient Receptor Potential 1 (TRPML1). Mucolipin-1 (Homo sapiens), Q9GZU1. TRPML1-inducible cells, Ca2+ dye fluorescence, FDSS; active compounds read low; inhibition of EC80 agonist-evoked calcium signal. activity change, negative = inhibition, % (test concentration not listed). hit rate 0.02% among 390,000; in the data active = activity change below about -50%; inconclusive = between about -30% and that limit;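 note: stimulus is agonist 54-4 at its EC80 concentration; % is set by controls: 0 for no effect and ±100 for the full control effect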
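Tet-induced TRPML1-DL cells loaded with Ca8 no-wash calcium dye were read kinetically on FDSS. Compound addition was followed by EC80 agonist 54-4 (4 uM final); inhibition was read over 110 s.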
KCNH2 3.1 block: qHTS for Inhibitors of KCHN2 3.1: Mutant qHTS; Potassium voltage-gated channel subfamily H member 2, brain isoform KCNH2 3.1 (human); U2OS KCNH2 3.1, thallium flux FluxOr; active compounds read low; activity change, % (tested at about 1.8 µM); hit rate 0.95% among 340,000;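 active = maximum activity change below -70%; inconclusive = maximum activity change from -70% to -50%; inactive = maximum activity change above -50%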;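 note: thallium influx rate constant from kinetic fluorescence after stimulation buffer; % is set by controls: 0 for no effect and ±100 for the full control effect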
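Normalized rate constant (relative to positive and negative DMSO controls) derived from a 2 min kinetic fluorescence read after stimulation; U2OS cells expressing the 3.1 isoform via virus at 1.77 x 10^8 /mL.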
hERG WT inh: qHTS for Inhibitors of KCHN2 3.1: Wildtype qHTS; Voltage-gated inwardly rectifying potassium channel KCNH2 (Homo sapiens), Q12809; U2OS, BacMam KCNH2, thallium flux FluxOr; active compounds read low; activity change, % at 1.84 µM; hit rate 0.37% among 340,000; AID 720551, 2013;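 active = maximum activity change below -70%; inconclusive = maximum activity change between -70% and -50%; inactive = maximum activity change above -50%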; note: % is set by controls: 0 for no effect and ±100 for the full control effect
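U2OS cells were transduced with wild-type KCNH2 virus (2.03 x 10^8 / mL) for 4 h at room temperature, then cultured overnight at 37 C. Thallium flux was read with FluxOr dye. Rate constants were normalized to DMSO controls.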
Active calls of the source: *; u = inconclusive; x = not tested or not shown. Only some compounds are listed: those with a hit (about 1.3% of all), similar ones and a draw of the others.

SMILES	TRPV1 potentiator	TRPML1 ag	TRPV1 agonist	TRPML1 blocker	KCNH2 3.1 block	hERG WT inh
CCCCCCCNC(=O)C1(CC2CC(c3cccc(Br)c3)=NO2)CCN(C(=O)Cc2ccc(F)cc2)CC1 (configuration not stated)	-30	1	0	39	-26	-34
CCOc1ccc(CN2CCN(Cc3cccn3-c3nccs3)CC2CCO)cc1 (configuration not stated)	9	0	-2	-14	-113*	-134*
CN(C)c1ccc(CCC2C=Cc3ccccc32)cc1 (configuration not stated)	x	0	x	x	x	x
CC(=O)ON(C(C)=O)c1ccc(/C=C2/C=Cc3ccccc32)cc1	x	-1	x	x	x	x
COc1ccc(NC(=O)N2CCc3c(sc4c3CCCC4)C2c2ccc(F)cc2)cc1 (configuration not stated)	x	0	x	20	x	x
CCOc1cc(CN2CCCC(C(=O)c3cccc(C(F)(F)F)c3)C2)ccc1O (configuration not stated)	-12	1	u	u	-47	43
CC[C@@H](C)C(NC(=O)OC(C)(C)C)c1cn([C@@H](CCCCNC(=O)OC(C)(C)C)C(=O)N2CCN(C(=O)OC(C)(C)C)CC2)nn1 (some centres not stated)	-2	0	-5	-7	-5	-291*
S=C(NCc1ccc(Cl)cc1)NCc1ccccn1	-9	1	13	-10	2	-5
O=C(/C=C/c1cccc2ccccc12)N1CCOCC1	-19	1	92*	-1	-5	2
CN(CCC(=O)Nc1ccc(Cl)cc1)Cc1ccccc1	-10	0	18	-12	-76*	28
N=C1/C(=C\c2coc3ccccc3c2=O)C(=O)N=C2SC=CN12	0	72*	u	-7	-6	-7
CC(C)(C)n1ncc2c(=O)n(Cc3ccc(SC(=O)O)cc3Cl)cnc21	x	1	x	1	x	x
O=C(c1cccn2c(=O)c3cc(Cl)ccc3nc12)N1CCN(Cc2ccc3c(c2)OCO3)CC1	2	-1	-2	-2	-83*	8
CCN(CC(=O)Nc1ccc(OC)cc1)C(=O)Cc1cccs1	-3	2	-2	-2	-152*	0
O=C(Nc1ccc2c(c1)CCC2)c1cccc(F)c1	-17	0	97*	10	9	21
COCCn1c(SCC(=O)NCc2ccc3c(c2)OCO3)nnc1-c1c[nH]c2ccccc12	u	-1	1	-2	-215*	-149*
CN(C/C=C/c1ccccc1)Cc1cccc2ccccc12	15	0	-1	-2	-95*	15
Cc1ccc(-c2cc(=O)c3cc(F)ccc3[nH]2)cc1	-10	-1	27	30	-14	5
c1ccc(N2CCN(c3nc(NCc4ccco4)c4ccccc4n3)CC2)cc1	21	1	7	-1	-104*	-81*
CCN(CC)C1=CC2=CC(=C(C#N)C#N)CCC2CC1 (configuration not stated)	7	105*	0	u	-97*	-50
O=C1N/C(=N\S(=O)(=O)c2ccccc2)S/C1=C\c1cc([N+](=O)[O-])ccc1O	-1	51*	29	2	15	-2
CCOC(=O)[C@H]1[C@H]2COc3ccc(Br)cc3[C@@H]2N2C(=O)c3cc(F)c(F)cc3NC(=O)[C@@]12C	u	2	84*	4	-44	-14
COc1cc(/C=C/C(=O)NCc2cccnc2)cc(OC)c1OC	-10	0	11	2	9	3
O=C(Nc1c(C(=O)N2CCN(c3ccccc3)CC2)oc2ccccc12)c1ccc(Br)o1	x	1	x	-12	x	x
Cc1ccc(CNC(=O)CSc2nc3ccccc3[nH]2)cc1	-16	x	u	x	3	-8
SMILES	TRPV1 potentiator	TRPML1 ag	TRPV1 agonist	TRPML1 blocker	KCNH2 3.1 block	hERG WT inh
O=[N+]([O-])c1ccc(OCCCOc2cccc3cccnc23)cc1	u	4	-3	5	-80*	-19
Cc1cc2nccc(/C=C/c3ccc(N(C)C)cc3)c2cc1C	x	5	x	x	x	x
CCN(CC)c1ccc(-c2nnc(SCC(=O)NCc3ccco3)n2CC)cc1	x	-1	x	x	x	x
CCCCC1=CC2=CC(=O)C(C)(OC(=O)CC)C(=O)C2=CN1CCc1ccccn1 (configuration not stated)	-6	0	0	-54*	12	4
Cn1c(=O)cc2c3c(c(N4CCCCC4)ccc31)C(=O)c1ccccc1-2	3	3	5	-5	0	-6
CCOc1ccc2c(c1)/C(=N/N1C(=O)c3ccccc3C1=O)C(=O)N2	-10	1	4	10	7	5
CC(C)(C)OC(=O)CNC(=O)c1[nH]cnc1C(=O)N[C@@H](Cc1ccccc1)C(=O)OC(C)(C)C	-20	1	82*	32	2	1
O=C(CC(C(=O)O)n1ccnc1)c1ccc(Cl)cc1 (configuration not stated)	x	0	x	x	x	x
S=c1ncc2n[nH]nc2[nH]1	x	-1	x	x	x	x
CCOC(=O)C1C(=O)CC(C)(O)C(C(=O)OCC)C1/C=C/c1ccccc1 (configuration not stated)	-9	1	12	-14	-106*	-1
COc1ccc(C(=O)Nc2oc(-c3ccccc3)c(-c3ccccc3)c2C#N)cc1	-8	0	u	2	-70*	0
c1ccc2c(-c3c[nH]c4ccccc34)c3ccccc3nc2c1	2	1	28	16	-5	2
COc1cccc2[nH]c3c(Cl)ncnc3c12	3	-1	-5	-7	0	-184*
CCN(c1ccccc1)c1ncnc2c1cnn2-c1ccc(OC)cc1	x	2	x	-23	x	x
CCOc1ccccc1NC(=O)C(c1ccccc1)N1CCN(CC(=O)N2CCOCC2)CC1 (configuration not stated)	-15	0	u	-4	-83*	-3
Cc1ccc(CN(C)S(=O)(=O)c2c(C)noc2/C=C/N(C)C)cc1	-18	0	28	2	-15	-8
CCN(C(=O)c1ccc(=O)n(C)n1)c1c(N)n(Cc2ccccc2)c(=O)[nH]c1=O	x	-1	x	-12	-92*	-1
CCC[N+](CC#Cc1ccccc1)(CCC)CC(=O)OCC	0	1	-6	54	-71*	23
S=C(NCCCN1CCOCC1)N1CCN(c2nc(-c3ccc(Cl)cc3)cs2)CC1	4	0	1	2	-71*	-13

Screening data: PubChem BioAssay, National Center for Advancing Translational Sciences (NCATS)
